# From PubChem BioAssay
# Unmarked numbers belong to inactive results. The source made the active and inactive calls.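 How the source made its calls: active means inhibition above the hit cutoff set in the earlier primary screen (cut at about 27% in these data); inactive means the rest.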
# Target: Protein phosphatase methylesterase 1 (Homo sapiens) (UniProt Q9Y570)
# Experiment: human PME-1 methylesterase inhibition confirmation – biochemical, fluorescence polarization, FP-Rh probe, triplicate (AID 2171);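 further: 0% = enzyme with DMSO and 100% = wells lacking PME-1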
# Settings: recombinant PME-1, FP-Rh probe fluorescence polarization; at 5.9 µM; active compounds read high
# Chain of Protein phosphatase methylesterase 1 (Homo sapiens) (Q9Y570 whole entry, looked up): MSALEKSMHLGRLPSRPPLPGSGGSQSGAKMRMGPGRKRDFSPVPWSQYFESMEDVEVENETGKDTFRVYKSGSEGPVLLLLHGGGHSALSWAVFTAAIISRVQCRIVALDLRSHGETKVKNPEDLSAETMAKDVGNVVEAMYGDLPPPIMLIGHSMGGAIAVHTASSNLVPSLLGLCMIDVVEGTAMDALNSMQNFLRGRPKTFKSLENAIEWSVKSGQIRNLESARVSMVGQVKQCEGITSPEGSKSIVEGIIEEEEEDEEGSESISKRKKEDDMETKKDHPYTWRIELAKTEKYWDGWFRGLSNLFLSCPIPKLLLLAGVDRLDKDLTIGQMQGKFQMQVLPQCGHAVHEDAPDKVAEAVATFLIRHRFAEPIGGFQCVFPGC
row,SMILES,inhibition
1,CCn1cc(C(=O)NCCCN2CCC(C)CC2)c(=O)c2cc(S(=O)(=O)N(C)C3CCCCC3)ccc21,31.6% (active)
2,Cc1ccc(S(=O)(=O)Oc2cccc(/C=N/Nc3ccc(C(=O)O)cc3)c2)cc1,94% (active)
3,Oc1ccc(/C=N/Nc2ccnc3cc(Cl)ccc23)c(O)c1O,51.8% (active)
4,Cc1ccc(-n2[nH]c(C)c(/C=N/Nc3ccc([N+](=O)[O-])cc3[N+](=O)[O-])c2=O)cc1C,33.5% (active)
5,COc1cc2c(C#N)c(N3CCc4ccccc4C3)nc(N)c2c(N)n1,32.4% (active)
6,Cc1cc(O)ccc1N=Cc1c(C(F)(F)F)[nH][nH]c1=O,12.2%
7,N#CC/C(N)=N/Nc1nc2ccccc2nc1Cc1ccccc1,-1.36%
8,Oc1ccc(-c2cnc(-c3ccc(O)cc3)nc2)cc1,16.1%
9,N#C/C(=C(\O)c1cc(Cl)sc1Cl)c1nc2ccccc2[nH]1,21.8%
10,C=CCc1cccc(/C=N/NC(=O)CNc2cccc3ccccc23)c1O,17.8%
11,COc1ccc(Nc2ncnc3sc(-c4ccccc4)cc23)cc1OC,6.82%
12,COc1cc(/C=N/NC(=O)c2cc3ccccc3[nH]2)ccc1O,16.1%
13,COc1cc2nc(Nc3ccc(C)c(Cl)c3)nc(N)c2cc1OC,49.4% (active)
14,CCC(=O)NC(c1cccs1)c1cc([N+](=O)[O-])c2cccnc2c1O (centres undefined),25.9%
15,O=c1cc(-c2ccccc2Cl)oc2c(NS(=O)(=O)c3cc(Cl)cc(Cl)c3O)ccc(O)c12,47.1% (active)
16,CCCN(CC(=O)Nc1ccccc1C)C(=O)COC(=O)CSc1ccc([N+](=O)[O-])cc1,17.4%
17,CCC1(C)Cc2c(sc3nc(NN)n(C)c(=O)c23)CO1 (centres undefined),-1.24%

row,SMILES,inhibition
1,Cc1ccc2[nH]c(O)c(N=NC(=O)c3ccc(NS(=O)(=O)c4cccs4)cc3)c2c1,45.9% (active)
2,Cc1ccc(-c2ccccc2NC(=O)CS(=O)CC(=O)Nc2ccc(C)c(Cl)c2)o1 (centres undefined),0.73%
3,N=c1oc2cc(O)ccc2cc1C(=O)Nc1nc2ccccc2s1,25.7%
4,COc1ccc(-c2cc(-c3c(O)c(OC)c4occc4c3OC)[nH]n2)cc1,19.9%
5,COc1ccc(/C(C)=C2/SC(=S)N(CCC(=O)O)C2=O)cc1,4.27%
6,C#CCN1c2ccccc2Sc2cccnc21,1.92%
7,CCCCN(C)C1=CC2=CC(=C(C#N)C#N)CCC2CC1 (centres undefined),-13%
8,Cc1ccc2nc(/C(C#N)=C/c3ccc(O)c(O)c3)[nH]c2c1,17.9%
9,O=C(N/N=C/c1c[nH]c2ccccc12)c1cc(-c2ccc3ccccc3c2)n[nH]1,10.8%
10,Cc1ccc(Cn2nnc3c(=O)[nH]c(C4CCN(S(=O)(=O)/C=C/c5ccccc5)CC4)nc32)cc1,23.8%
11,COc1cc(C(=O)Nc2c(C(=O)O)[nH]c3ccc(Br)cc23)cc(OC)c1OC,23.4%
12,CCOC(=O)c1c2c3c(cccc3n(C)c1=O)C(=O)c1ccccc1-2,21%
13,COc1cc(OC)c2cc(C(=O)N/N=C/c3ccccc3O)[nH]c2c1,19.1%
14,COc1ccc2c(c1)CC/C(=C\Nc1ccc3c(c1)OCO3)C2=O,36.9% (active)
15,O=C(NC(C(=O)N/N=C/c1cc([N+](=O)[O-])ccc1O)c1n[nH]c(=O)c2ccccc12)c1ccccc1 (centres undefined),58.3% (active)
16,O=C(NNc1c2ccccc2nc2ccccc12)c1ccc(O)cc1O,65.2% (active)
17,Cc1ccc(C(=O)O)cc1N1C(=O)c2cccc3c([N+](=O)[O-])ccc(c23)C1=O,38.7% (active)
